FXIIa inh mix: human factor XIIa inhibitors, primary screen, biochemical, pooled compound mixtures, fluorogenic substrate; 0.2% of 62,000 active; inhibition, % at 5 µM; AID 684, 2007; purified FXIIa; Coagulation factor XII (Homo sapiens), P00748;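 further: 0% = enzyme without compound and 100% = no enzyme blank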
FXIa mix inh: FXIa protease inhibitors in compound pools, primary screen, biochemical, 10-compound mixtures; AID 680, 2007; 0.19% of 62,000 active; Coagulation factor XI (Homo sapiens), P03951; inhibition, % at 5 µM; purified FXIa, fluorogenic substrate, pooled mixtures;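 further: each value is inhibition by a whole ten-compound pool holding the compound; 0% = enzyme with no mixture and 100% = wells lacking enzyme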
JNK3 inh: JNK3 kinase activity inhibitors, primary screen, biochemical, human, purified enzyme; inhibition, % at 8 µM; HTS; 0.61% of 60,000 active; in the data active means inhibition above about 17%;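 further: 0% = DMSO and 100% = reference inhibitor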
M1 ag: M1 muscarinic receptor agonists, primary screen, CHO-M1 cells, Fluo-4 calcium, agonist mode. B-score at 10 µM. Fluo-4 calcium fluorescence; active compounds read high. AID 626, 2007. Muscarinic acetylcholine receptor M1. 3% of 64,000 active;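 active means fluorescence rise, raw or as B-score row- and column-corrected plate score, outside the 99.7% band of its plate's samples, either direction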
M1 antagonist: antagonists of rat M1 muscarinic receptor | B-score at 10 µM | CHO-M1 cells, Fluo-4 calcium, ACh EC80 antagonist mode; active compounds read low | 3.4% of 64,000 active;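 active means calcium fluorescence response, raw or row-and-column corrected B-score, differing from the plate sample mean either way at a set confidence level, mostly lower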
Target sequence (P08482 whole entry, looked up): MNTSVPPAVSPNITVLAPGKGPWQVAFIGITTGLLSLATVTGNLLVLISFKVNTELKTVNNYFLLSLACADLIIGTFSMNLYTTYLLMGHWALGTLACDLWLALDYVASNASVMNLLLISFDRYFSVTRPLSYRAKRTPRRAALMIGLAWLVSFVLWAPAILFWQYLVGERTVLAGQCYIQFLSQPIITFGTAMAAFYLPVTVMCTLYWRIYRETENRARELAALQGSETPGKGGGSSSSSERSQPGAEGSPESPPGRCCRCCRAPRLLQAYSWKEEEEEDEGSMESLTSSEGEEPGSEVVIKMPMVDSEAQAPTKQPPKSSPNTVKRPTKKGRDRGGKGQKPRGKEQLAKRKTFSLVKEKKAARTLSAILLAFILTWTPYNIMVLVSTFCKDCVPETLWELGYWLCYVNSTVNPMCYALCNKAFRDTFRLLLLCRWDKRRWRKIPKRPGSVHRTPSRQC
HER2 expr 66K: inhibitors of Her2 protein expression, primary screen, SKBR-3 cells, AlphaScreen, 66K library | Receptor tyrosine-protein kinase erbB-2 (Homo sapiens), P04626 | SKBR-3 HER2 protein level, 18-24 h; active compounds read low | HER2 level % of control, % at 10 µM | 0.69% of 65,000 active;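 active means HER2 level under 5% of the carrier-only control; inconclusive means no clear call, values can overlap the other calls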;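 further: 100% = DMSO carrier and 0% = 500 nM PU-H71 HSP90 inhibitor; lower value means stronger loss of Her2 protein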
M1 ag confirm: rat M1 muscarinic receptor agonists, confirmation, CHO-M1 cells, Fluo-4 calcium, duplicate retest. shares compounds with M1 ag. Fluo-4 calcium fluorescence, agonist mode; actives lie on both sides. fluorescence change (max-min) at 10 µM. 19% of 1,700 active;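 active means fluorescence change differs from the solvent-only DMSO control mean at a set confidence level in both duplicate runs; inconclusive means differs from solvent-only control mean in just one of two runs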;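 further: an EC20 dose of acetylcholine follows compound addition during the same imaging run; raw fluorescence intensity difference in instrument units with no normalization to controls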
M4 ag counter: agonist activity at rat M4 receptor, confirmation, counter-screen for M1 allosteric modulator project, cell-based, agonist mode; 9% of 1,700 active; shares compounds with M1 ag; fluorescence change (max-min) at 10 µM; AID 1741, 2009; CHO M4/Gqi5 cells, Fluo-4 calcium fluorescence; actives lie on both sides;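 active means fluorescence change differing from the plate's solvent-only control wells at 99.7% confidence in both duplicates, whether higher or lower; inconclusive means differs from solvent controls in only one of two duplicates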
M1 antag confirm: rat M1 muscarinic receptor antagonists, confirmation, CHO cells, Fluo-4 calcium, duplicate | shares compounds with M1 antagonist | calcium response (max-min fluorescence) at 10 µM | 43% of 1,700 active | ACh EC80 antagonism; active compounds read low;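 active means calcium response below the same-plate mean of wells given acetylcholine alone at its 80%-effect dose, minus 3 SD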;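 further: raw fluorescence intensity difference in arbitrary instrument units and not normalized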
mGluR4 antag: human mGluR4 response to M1 antagonist hits, M1 allosteric modulator project, cell-based, antagonist mode, secondary assay 1 | shares compounds with M1 antagonist | CHO-mGluR4 calcium flux, Fluo-4 fluorescence, glutamate EC80; active compounds read low | fluorescence response (max-min) at 10 µM | 0.9% of 1,700 active;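 active means fluorescence response below the plate's average for near-maximal glutamate wells, less 3 SD of those wells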;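 further: raw unnormalized fluorescence span taken in the window right after glutamate addition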
* hit, by the source's call; ? = inconclusive; / = no result shown. A selection: hits, their analogues and other compounds. The true share with any hit is near 6.9%. Unless noted, no stated cut-off is given here; in the data, active means inhibition above about 20% (passing the limit was not always enough); inactive means the rest.

SMILES	FXIIa inh mix	FXIa mix inh	JNK3 inh	M1 ag	M1 antagonist	HER2 expr 66K	M1 antag confirm	mGluR4 antag	others
CCn1nc(-c2cccs2)nc2c(=O)n(C)c(=O)nc1-2	3	13	47*	0.32	0.17	-0.1*	/	/
O=C(COc1ccc(Cl)cc1)NC1CN2CCC1CC2 (centres undefined)	-12	6	5	0.59	-16*	83	398*	257
COC(=O)c1c(C)[nH]c(C(=O)C(Cc2ccccc2)N(C)C)c1C (centres undefined)	-13	4	4	-0.92	-0.13	141	/	/
COc1ccc2nc(NC(=O)CCc3nc(C4=CCN(C)CC4)no3)sc2c1	-2	9	-3	5.1*	-0.23	50	/	/	M1 ag confirm=-1.6;M4 ag counter=-41
COc1ccc(CC2C(=O)NC(=O)NC2=O)c(OC)c1	9	2	8	-0.13	0.083	72	/	/
CCCCc1nc(N2CCNCC2)c(C#N)c2c1CSC(C)(C)C2	/	/	-1	-0.32	-9.8*	89	61*	220
CCN(CC)CCN=C(C)c1c(O)n(-c2ccccc2OC)c(=O)[nH]c1=O	/	/	1	-0.12	0.2	96	/	/
CCOC(=O)/C(CCCN(CC)CC)=N\O	-17	4	-2	-0.71	-2.9*	70	251*	221
CC(C)C1(C)N=C(c2nc3ccccc3cc2C(=O)O)NC1=O (centres undefined)	0	7	0	0.23	0.26	89	/	/
O=C(c1cc2ccccc2oc1=O)N1CCC2(CC1)OCCO2	0	7	2	-0.083	-3.7*	108	609	230
O=C(c1csc2c1CCCCC2)N1CCC2(CC1)OCCO2	-21	-14	1	0.0094	-0.1	93	/	/
CCOC(=O)c1c(C)n(Cc2ccccc2)c2ccc(OCC(O)Cn3nc(C)nc3C)cc12 (centres undefined)	12	10	5	1.9	-1.5	78	/	/
CCCCOCCCn1c(N)c(C(=O)OCCOC)c2nc3ccccc3nc21	/	/	6	3.2	-4*	54	21*	229
O=c1cccc2n1CC1CC2CN(C(c2ccccc2)c2sc3ncnn3c2O)C1 (centres undefined)	-10	6	6	-0.81	-0.051	107	/	/
C[N+]12CCC(CC1)C(C#N)(N1CCOCC1)C2 (centres undefined)	10	8	2	-1	0.49	109	/	/
CC(=NCc1ccc2c(c1)OCO2)c1c(O)n(C)c(=O)n(C)c1=O	0	1	3	-1.1	0.059	105	/	/
CCOCCCNC(=O)CN1C2CCC1CC(O)(c1ccc(OC)cc1)C2 (centres undefined)	0	-3	5	0.085	0.57	132	/	/
OC(Cc1ccccc1)(c1ccccc1)C1CN2CCC1CC2 (centres undefined)	10	5	0	0.96	-7.2*	125	55*	274
OC(COCc1ccc(Cl)cc1)CN1CC=C(c2ccccc2)CC1 (centres undefined)	7	6	2	-2.8*	-4*	104	475*	177	M1 ag confirm=-6.8;M4 ag counter=-22
Cn1cccc1CNCCc1ccccc1F	6	4	3	1.2	-0.71	102	/	/
CCCCC12CNCC(C)(CNC1)C2=O	3	2	3	-0.55	0.61	117	/	/
CCN(CC)CCCNC(=O)c1c(O)c2ccccc2n(Cc2ccccc2)c1=O	-2	5	3	-0.27	-5.4*	97	393*	210
CN(C)P(=O)(C(Cl)=C(N1CCCCC1)N1CCCCC1)N(C)C	2	2	2	0.087	-0.83	131	/	/
CCCC12CN3CN(C1)CC(CCC)(C3)C2O (centres undefined)	/	/	2	-0.71	0.15	92	/	/
O=C1C2CCCN2C(c2cccs2)N1c1ccccn1 (centres undefined)	8	-2	5	-0.61	1.3	77	/	/
SMILES	FXIIa inh mix	FXIa mix inh	JNK3 inh	M1 ag	M1 antagonist	HER2 expr 66K	M1 antag confirm	mGluR4 antag	others
O=C(C1CCCN(c2nnc(-n3cccc3)s2)C1)N1CCC2(CC1)OCCO2 (centres undefined)	-19	-2	4	-0.0071	-0.055	119	/	/
CC(C)Cn1cc(C(=O)N2CCC3(CC2)OCCO3)c2c3ccccc3n(C)c2c1=O	2	2	0	3*	-1.6	76	/	/	M1 ag confirm=-2;M4 ag counter=-19
COc1cc(C2NCc3ccccc3-n3cccc32)ccc1O (centres undefined)	3	2	1	-1	-1.1*	103	554	225
CCC(=NCCOc1ccc(Cl)cc1)c1c(O)n(C)c(=O)n(C)c1=O	/	/	0	11*	-1	121	/	/	M1 ag confirm=-9.8;M4 ag counter=?
O=c1c2ccccc2nc(N2CCCC2)n1-c1ccc(Cl)cc1	1	-3	-2	0.65	-0.71	105	/	/
COc1cccc(CNC2CN3CCC2CC3)c1OC (centres undefined)	-39	9	-4	0.22	-5.1*	82	392*	196
Cc1[nH]c2c(Cl)cccc2c1CCN	7	5	-6	0.22	-2.8*	107	621	191
CCSc1cc(C2C(C#N)=C(N)Oc3n[nH]c(C)c32)c(C)o1 (centres undefined)	4	-3	-4	1.3	0.54	54	/	/
CN1CCC(OC(=O)C2c3ccccc3Oc3ccccc32)CC1	3	5	-1	-0.4	-14*	151	25*	186
Cc1c(C(=O)N2CCC3(CC2)OCCO3)oc2ccccc12	5	4	1	-0.45	-2.3*	125	519	171
Cc1ccc2nc(N3CCC(C(=O)N4CCC5(CC4)OCCO5)CC3)sc2c1	-3	6	1	-0.049	-1*	187	471*	247
COc1ccc(CC2C(=O)N(C)C(=O)N(C)C2=O)c(OC)c1	3	6	-4	6.5*	-3.6*	87	/	/	M1 ag confirm=-3.9;M4 ag counter=-24
COc1ccc2c(c1)CC1(CN2C)C(=O)NC(=O)N(CCc2ccccc2)C1=O (centres undefined)	2	3	-2	-1.7	0.89	102	/	/
c1ccc(C(OCCN2CCNCC2)c2ccccc2)cc1	-4	5	1	0.49	-14*	89	148*	219

High-throughput results from PubChem.
